{
  "source": "the supplement of paper PMC11732987",
  "about": "“Enantioselective OTUD7B fragment discovery through chemoproteomics screening and high-throughput optimisation” (Communications Chemistry, 2025)",
  "note": "Unmarked numbers belong to inactive results.",
  "data": [
    {"molecular_target": "USP14 (UniProt P54578)", "sequence (P54578 whole entry, the tested form may be a part)": "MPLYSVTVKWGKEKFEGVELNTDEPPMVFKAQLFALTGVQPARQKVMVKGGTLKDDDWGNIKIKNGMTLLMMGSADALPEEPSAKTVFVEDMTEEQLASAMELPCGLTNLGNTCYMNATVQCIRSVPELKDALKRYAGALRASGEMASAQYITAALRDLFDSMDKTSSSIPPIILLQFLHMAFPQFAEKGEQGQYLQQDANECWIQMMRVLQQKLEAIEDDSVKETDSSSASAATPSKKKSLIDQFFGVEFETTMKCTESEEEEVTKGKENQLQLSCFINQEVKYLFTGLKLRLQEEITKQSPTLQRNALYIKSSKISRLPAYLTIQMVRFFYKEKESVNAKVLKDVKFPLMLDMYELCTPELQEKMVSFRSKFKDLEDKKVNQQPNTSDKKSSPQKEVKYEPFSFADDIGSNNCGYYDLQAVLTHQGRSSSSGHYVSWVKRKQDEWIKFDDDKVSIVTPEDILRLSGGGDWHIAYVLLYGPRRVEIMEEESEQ", "assay": "log2 ratio of Biotin-Ahx-Ub-VS probe labelling (fragment/DMSO); higher = less target engagement (more negative = stronger competition), active = hit call of the paper (q ≤ 0.05, log2 ratio ≤ -1)", "details": "compound concentration: 200 uM; treatment time: 3 h", "experimental": "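Competitive ABPP in HEK293T cell lysate. Lysates were treated with each chloroacetamide fragment at 200 µM for 3 h, then with Biotin-Ahx-Ub-VS (0.5 µM, 1 h), NeutrAvidin-enriched and analysed by diaPASEF LC-MS/MS. Protein LFQ was median-normalised; average log2 ratio is fragment/DMSO from an unpaired t-test (n=3 treated, n=44 DMSO). Hits: q ≤ 0.05, log2 ratio ≤ -1, unique peptides ≥ 2.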", "values": [
      {"smiles": "Cl.O=C(CN1CCN(C(=O)CCl)CC1)Nc1ccc(F)cc1", "log2 ratio of Biotin-Ahx-Ub-VS probe labelling": -0.0648},
      {"smiles": "CCN1C(=O)C2CN(C(=O)CCl)CCN2C1=O", "note": "(stereo not given)", "log2 ratio of Biotin-Ahx-Ub-VS probe labelling": -0.176},
      {"smiles": "O=C(CCl)N1CCC[C@@H]1c1ccon1", "log2 ratio of Biotin-Ahx-Ub-VS probe labelling": -0.652},
      {"smiles": "O=C(CCl)NCCc1ccc(F)cc1", "log2 ratio of Biotin-Ahx-Ub-VS probe labelling": -0.0749},
      {"smiles": "O=C(CCl)N1CCC2(CCC(O)CC2)CC1", "log2 ratio of Biotin-Ahx-Ub-VS probe labelling": 0.0657},
      {"smiles": "O=C(CCl)Nc1ccc2c(c1)OC(F)(F)O2", "log2 ratio of Biotin-Ahx-Ub-VS probe labelling": -0.0555},
      {"smiles": "O=C(CCl)NCc1ccc(Cl)cc1", "log2 ratio of Biotin-Ahx-Ub-VS probe labelling": -0.109},
      {"smiles": "O=C(CCl)NCc1ccc2c(c1)OCO2", "log2 ratio of Biotin-Ahx-Ub-VS probe labelling": 0.052},
      {"smiles": "CNC(=O)C1(NC(=O)CCl)CCCCC1", "log2 ratio of Biotin-Ahx-Ub-VS probe labelling": -0.0905},
      {"smiles": "O=C(CCl)N1CCC(O)(Cc2ccc(F)cc2)C1", "note": "(stereo not given)", "log2 ratio of Biotin-Ahx-Ub-VS probe labelling": 0.271},
      {"smiles": "COc1ccc(-c2csc(NC(=O)CCl)n2)cc1", "log2 ratio of Biotin-Ahx-Ub-VS probe labelling": -0.0511},
      {"smiles": "O=C(CCl)N(Cc1ccsc1)C1CC1", "log2 ratio of Biotin-Ahx-Ub-VS probe labelling": -0.456},
      {"smiles": "Cc1cc(C(=O)NC2CCN(C(=O)CCl)CC2)no1", "log2 ratio of Biotin-Ahx-Ub-VS probe labelling": -0.31},
      {"smiles": "CN(C(=O)CCl)c1nc2ccccc2s1", "log2 ratio of Biotin-Ahx-Ub-VS probe labelling": -0.178},
      {"smiles": "O=C(CCl)N1CCN(c2nc3ccccc3o2)CC1", "log2 ratio of Biotin-Ahx-Ub-VS probe labelling": -0.836},
      {"smiles": "Cc1ccc(CN(C)C(=O)CCl)o1", "log2 ratio of Biotin-Ahx-Ub-VS probe labelling": -0.0502},
      {"smiles": "O=C(CCl)N(C1=CCCCC1)C1CC1", "log2 ratio of Biotin-Ahx-Ub-VS probe labelling": -0.423},
      {"smiles": "CN(Cc1nc2ccccc2[nH]1)C(=O)CCl.Cl", "log2 ratio of Biotin-Ahx-Ub-VS probe labelling": 0.0145},
      {"smiles": "Cc1ccccc1C1(CNC(=O)CCl)CCOCC1", "log2 ratio of Biotin-Ahx-Ub-VS probe labelling": -0.0489},
      {"smiles": "O=C(CCl)NC1(c2ccc3c(c2)OCCO3)CCCC1", "log2 ratio of Biotin-Ahx-Ub-VS probe labelling": -0.293},
      {"smiles": "Cc1ccc(C)c(NC(=O)CCl)c1", "log2 ratio of Biotin-Ahx-Ub-VS probe labelling": -0.687},
      {"smiles": "O=C(CCl)N1CCc2sccc2C1", "log2 ratio of Biotin-Ahx-Ub-VS probe labelling": -0.619},
      {"smiles": "C[C@@H](NC(=O)CCl)c1cccc(C#N)c1", "log2 ratio of Biotin-Ahx-Ub-VS probe labelling": -0.243},
      {"smiles": "COCC1C=CCCN1C(=O)CCl", "note": "(stereo not given)", "log2 ratio of Biotin-Ahx-Ub-VS probe labelling": -0.0905},
      {"smiles": "Cc1ncc2c(n1)CCN(C(=O)CCl)C2", "log2 ratio of Biotin-Ahx-Ub-VS probe labelling": -0.161},
      {"smiles": "O=C(CCl)N1CCC(C(O)c2ccc(F)cc2)CC1", "note": "(stereo not given)", "log2 ratio of Biotin-Ahx-Ub-VS probe labelling": -0.0836},
      {"smiles": "O=C(CCl)N1CCCC2CCCCC21", "note": "(stereo not given)", "log2 ratio of Biotin-Ahx-Ub-VS probe labelling": -0.25},
      {"smiles": "O=C(CCl)N[C@H]1CCS(=O)(=O)c2ccccc21", "log2 ratio of Biotin-Ahx-Ub-VS probe labelling": -0.0969},
      {"smiles": "CC(NC(=O)CCl)c1ccc2[nH]ncc2c1", "note": "(stereo not given)", "log2 ratio of Biotin-Ahx-Ub-VS probe labelling": -0.802},
      {"smiles": "NC(=O)C1CCCN(C(=O)CCl)C1", "note": "(stereo not given)", "log2 ratio of Biotin-Ahx-Ub-VS probe labelling": -0.153},
      {"smiles": "O=C(CCl)N(C1CCCC1)C1CCS(=O)(=O)C1", "note": "(stereo not given)", "log2 ratio of Biotin-Ahx-Ub-VS probe labelling": -0.171},
      {"smiles": "Cc1ccc(N2CCC(NC(=O)CCl)C2=O)cc1", "note": "(stereo not given)", "log2 ratio of Biotin-Ahx-Ub-VS probe labelling": -0.0106},
      {"smiles": "COc1cccc(CN(C)C(=O)CCl)c1", "log2 ratio of Biotin-Ahx-Ub-VS probe labelling": -0.252},
      {"smiles": "CC(NC(=O)CCl)c1cccc2ccccc12", "note": "(stereo not given)", "log2 ratio of Biotin-Ahx-Ub-VS probe labelling": -0.209},
      {"smiles": "O=C(CCl)N1c2ccccc2NC(=O)C12CCCC2", "log2 ratio of Biotin-Ahx-Ub-VS probe labelling": -0.661},
      {"smiles": "O=C(CCl)NCCC1=CCCCC1", "log2 ratio of Biotin-Ahx-Ub-VS probe labelling": 0.0195},
      {"smiles": "O=C(CCl)N1CCC(=C(F)CO)C1", "log2 ratio of Biotin-Ahx-Ub-VS probe labelling": 0.054},
      {"smiles": "NS(=O)(=O)c1ccc(Cl)c(NC(=O)CCl)c1", "log2 ratio of Biotin-Ahx-Ub-VS probe labelling": -0.356},
      {"smiles": "O=C(CCl)Nc1cc2c(cc1Cl)OCCO2", "log2 ratio of Biotin-Ahx-Ub-VS probe labelling": 0.233},
      {"smiles": "Cl.O=C(CCl)N1CCC(Cc2nccs2)C1", "note": "(stereo not given)", "log2 ratio of Biotin-Ahx-Ub-VS probe labelling": -0.2}
    ]}
  ]
}
